# Sa ugtP lethal: growth inhibition of S. aureus ugtP deletion strain. S. aureus RN4220 ugtP deletion, OD600 growth, 16 h. growth inhibition, % (concentration not given with the values). 0.54% of 330,000 active. AID 1259309; in the data active = growth inhibition above about 68%;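 also: plate controls were untreated wells for no effect and antibiotic for full effect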
# Sa RN4220 lethal: S. aureus RN4220 growth inhibition. OD600, 16 h. inhibition, % (test concentration not listed). 0.33% of 330,000 active. AID 1259311; in the data active = inhibition above about 85%;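 also: plate controls were untreated cells for no effect and reference antibiotic for full effect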
# SSB-PriA inh: inhibitors of Klebsiella pneumoniae PriA binding to SSB C-terminal tail. AlphaScreen SSBct-PriA binding, biotinylated peptide. inhibition, % at 33 µM. 0.6% of 430,000 active. AID 1272365; in the data active = inhibition mostly above about 37%, no sharp cut-off; inactive = mostly below about 20%;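 also: plate controls were negative control peptide for no effect and reference peptide for full effect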
# Mtb hypoxia inh: inhibitors of hypoxia-regulated fluorescent reporter in Mycobacterium tuberculosis; M. tuberculosis hypoxia-regulated fluorescent reporter, fluorescence; fluorescence inhibition, % (no concentration beside the values); 0.1% of 300,000 active; in the data active = fluorescence inhibition mostly above about 23%, no sharp cut-off; inactive = mostly below about 17%
# The depositor's hits bear a star; nt = no result given; ! = not active in a repeat. Most compounds without a hit are left out; they make up all but 1.1% or so of the library.
SMILES,Sa ugtP lethal,Sa RN4220 lethal,SSB-PriA inh,Mtb hypoxia inh
CCN(CC)CCN(C(=O)c1cc2ccccc2cc1OC)c1nc2ccc(OC)cc2s1,18,-5,45*,-4
COc1ccc2nc(-c3ccc(F)c(NC(=O)c4ccc5c(c4)OCO5)c3)cn2n1,nt,nt,-12,nt
OC(CNCCC1C=Nc2ccccc21)Cn1c2ccc(Cl)cc2c2cc(Cl)ccc21 (configuration not stated),101*,100*,65*,-3
Cc1cc(C)nc(NC(N)=NCCc2ccccc2)n1,-4,7,-3,16
COC(=O)[C@@H]1C[C@@H]2CC[C@@H](O)C[C@@H]2N1Cc1ccc(C(F)(F)F)cc1,nt,nt,-1,nt
NS(=O)(=O)c1ccc(NC(=O)Cc2csc(SCc3ccc(Cl)cc3)n2)cc1,nt,nt,3,nt
Oc1ccccc1-c1nc(NC2CCCC2)c2ccccc2n1,65,38,2,-1
C[C@H]1c2cccc(O)c2C(O)=C2C(=O)C3(O)C(O)=C(C(N)=O)C(=O)[C@@H](N(C)C)[C@@H]3[C@@H](O)[C@@H]21 (some centres not stated),nt,nt,-1,nt
CCN1CCN(C(=O)c2cc3c(OC)c(OC)c(OC)cc3[nH]2)CC1,1,2,64*,7
Cc1ccc(OCc2ccc(-c3nc(C#N)c(N4CCCCC4)o3)o2)cc1,nt,nt,82*,nt
Cc1[nH]n2c(=O)cc(C(C)(C)C)nc2c1-c1ccccc1,96*,65,-7,6
Cc1ccc(NC(=O)C(OC(=O)c2ccccc2Cl)c2ccccc2)cc1Cl (configuration not stated),17,-6,-5,-2
Cc1cccc(NC(=O)c2ccc(C(=O)c3ccccc3)cc2)n1,6,2,-14,9
Cc1nc(Nc2ccccc2)sc1C(=O)c1ccccc1,nt,nt,-6,nt
O=C1c2ccccc2C(=O)c2cc(S(=O)(=O)Nc3ccccc3)ccc21,89*,96*,51,7
O=C(Nc1ccc(S(=O)(=O)N2CCOCC2)cc1)c1ccc([N+](=O)[O-])s1,-2,6,-9,38*
COc1ccc2sc(-c3ccccc3OC)c(-c3ccc(O)cc3)c2c1,nt,nt,10,nt
CC(C)C(=O)Nc1ccccc1C(=O)NCCCn1ccnc1,nt,nt,0,nt
COc1ccc(NC(=O)NCC(c2ccc3c(c2)CCN3C)N2CCN(C)CC2)cc1 (configuration not stated),nt,nt,7,nt
O=C(CCc1ccccc1)NC(=S)Nc1ccccc1[N+](=O)[O-],22,1,39*,8
COc1ccc(-c2c[n+](CC(=O)OC3CC(C)CCC3C(C)C)c3n2CCC3)cc1 (configuration not stated),100*,100*,8,nt
COc1ccc(-c2cnc(SCC(=O)NCc3ccc4c(c3)OCO4)n2C)cc1,nt,nt,13,nt
CCC1Oc2ccccc2N(CC(=O)NC2CCCCC2)C1=O (configuration not stated),101*,10,-7,1
O=C(Nc1nnc(-c2ccc3c(c2)OCCO3)o1)c1ccc(Cc2ccccc2)cc1,100*,99*,-15,8
COc1ccccc1C(=O)Nc1ccc(C)cc1C(=O)c1ccccc1,93*,-3,-6,11
SMILES,Sa ugtP lethal,Sa RN4220 lethal,SSB-PriA inh,Mtb hypoxia inh
Cc1cccc(C=CC(=O)c2ccc([N+](=O)[O-])o2)c1,100*,101*,nt,nt
CN1/C(=C\C(=O)Nc2ccc(Br)cc2)C(C)(C)c2ccccc21,96*,94*,0,-2
COCCN1CCC(CNC(=O)CSC2CCCC2)CC1,nt,nt,-22,nt
COc1ccc(OC)c(C(=O)Nc2nc(-c3ccccn3)cs2)c1,nt,nt,-5,nt
COC(=O)N1CCC(CNC(=O)c2cc3cccc(OC)c3o2)CC1,nt,nt,-5,nt
Cc1cc(C)c2nc(N(CCCN(C)C)C(=O)c3ccc(S(=O)(=O)N4CCCCCC4)cc3)sc2c1,-10,0,36*!,nt
COc1ccc(C)cc1S(=O)(=O)N1CCN(c2ccc(-c3ccc(C)cc3)nn2)CC1,nt,nt,0,nt
O=C1C(=O)N(CCN2CCOCC2)C(c2ccccc2)C1=C(O)c1ccc2c(c1)OCCO2 (configuration not stated),nt,nt,-5,nt
CCc1nnc(C2CCN(C(=O)c3cccc(C)c3)CC2)s1,nt,nt,-5,nt
CC(=O)C1C(=O)C=C(c2cccs2)CC1c1ccccc1 (configuration not stated),8,4,-24,9
COC(=O)C1=C(N)Oc2cc(C)[nH]c(=O)c2C12C(=O)N(Cc1ccc(Cl)cc1)c1ccccc12 (configuration not stated),nt,nt,-7,nt
CC(=O)OCC1=C(C(=O)O)N2C(=O)C(NC(=O)Cn3nc(C(F)F)c(Cl)c3C)C2SC1 (configuration not stated),96*,99*,-3,nt
Cc1ccc(NCC(=O)N2CCN(S(=O)(=O)c3ccccc3)CC2)cc1F,8,3,-9,-8
O=C(Nc1nnc(-c2ccc(Br)cc2)o1)c1cc(Cl)sc1Cl,nt,nt,7,nt
Nc1ccc(N=Nc2ccccc2)c(N)n1,-4,5,56*,11
O=C(C1=C[C@H](c2ccc(Br)cc2)C[C@H](OCCCCO)O1)N1CCN(Cc2ccccc2)CC1,nt,nt,42*,nt
CC(C)(C)c1ccc(NC(=O)c2ccc(Cl)cc2)c([N+](=O)[O-])c1,nt,nt,63*,nt
CCCN1CCCc2cc(CCNC(=O)C(C)(C)C)ccc21,nt,nt,51*,nt
COc1ccc(Nc2nc(OC)nc(OC)n2)cc1,12,5,-3,4
CC(=O)N(Cc1c(C#N)c2ccccc2n1C)c1ccccc1,-1,4,-14,4
CC(=O)Nc1ccc(S(=O)(=O)NCCn2ccnc2-c2ccccn2)c(C)c1,nt,nt,9,nt
Cc1ccc(-c2ccc(CCC(=O)Nc3ccc4oc(=O)ccc4c3)o2)cc1,nt,nt,-17,nt
COc1ccccc1NC(=O)NCCn1ccnc1-c1cnccn1,nt,nt,39,nt
CC(C)[C@@H]1CC[C@@H](C)C[C@H]1OC(=O)C[n+]1cc(-c2ccc(Cl)cc2)n2c1CCCCC2,100*,101*,8,nt
Brc1cc(Br)c2nc3c(cc2c1)CCC3,-3,11,-33,54*
SMILES,Sa ugtP lethal,Sa RN4220 lethal,SSB-PriA inh,Mtb hypoxia inh
c1ccc(-c2nnc(-c3ccco3)c(-c3ccco3)n2)nc1,nt,nt,114*,nt
Cc1cc(C)cc(NC(=O)[C@H](C)Oc2cccc(Br)c2)c1,nt,nt,-4,nt
c1ccc(-c2cc3ccccc3nc2N2CCCC2)cc1,85*,0,-148,nt
CS(=O)(=O)N1C2CCC1CC(NC(=O)CCc1cccc(OCc3ccccc3)c1)C2 (configuration not stated),nt,nt,-13,nt
O=C(NN=Cc1cc([N+](=O)[O-])ccc1O)c1ccc2c(c1)OCCO2,68,90*,-5,6
COc1ccc(C=C2SC(=S)NC2=O)cc1,nt,nt,3,nt
Cc1ccccc1-c1nc(C)c(CNC(=O)NC2CCCC2)s1,nt,nt,-11,nt
COc1cccc(NCc2cc(=O)oc3cc(-c4ccccc4)c(O)cc23)c1,nt,nt,-2,nt
O=c1c2ccccc2nc(/C=C/c2ccccc2)n1-c1ccccc1O,97*,96*,-2,12
Cc1cc(C)c2sc(N(CCCN(C)C)C(=O)c3ccc(S(=O)(=O)N(C)C4CCCCC4)cc3)nc2c1,-16,-1,40*!,38*
CCS(=O)(=O)Nc1ccc2c(c1)N(CCOC)CCC2,nt,nt,-14,nt
COc1ccc(F)cc1S(=O)(=O)N1CCC(CSCc2ccco2)CC1,nt,nt,6,nt

# Screening data as filed in PubChem BioAssay.
